DRD3 antagonist: antagonists of human D3 dopamine receptor. P35462. D3R cells, DiscoveRx beta-arrestin luminescence, antagonist mode; hits give low values. max response, negative = inhibition, %. actives 2.5% (n = 360,000); in the data active = max response below about -50%; inconclusive = no clear call, values can overlap the other calls
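Cells plated overnight at 1500 cells/well, then exposed to library compounds with dopamine controls for 90 minutes at 37 degrees C. DiscoveRx reagent added for 30–60 minutes at room temperature; luminescence read, quantitative HTS format.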
D1 potentiator: enhances dopamine response at the human D1 receptor; potentiation, % at 10 µM; actives 0.036% (n = 360,000); P21728; HEK293 TREx D1 cells, calcium flux, dopamine EC20 potentiation; in the data active = potentiation above about 30%
Target sequence (P21728 whole entry, looked up): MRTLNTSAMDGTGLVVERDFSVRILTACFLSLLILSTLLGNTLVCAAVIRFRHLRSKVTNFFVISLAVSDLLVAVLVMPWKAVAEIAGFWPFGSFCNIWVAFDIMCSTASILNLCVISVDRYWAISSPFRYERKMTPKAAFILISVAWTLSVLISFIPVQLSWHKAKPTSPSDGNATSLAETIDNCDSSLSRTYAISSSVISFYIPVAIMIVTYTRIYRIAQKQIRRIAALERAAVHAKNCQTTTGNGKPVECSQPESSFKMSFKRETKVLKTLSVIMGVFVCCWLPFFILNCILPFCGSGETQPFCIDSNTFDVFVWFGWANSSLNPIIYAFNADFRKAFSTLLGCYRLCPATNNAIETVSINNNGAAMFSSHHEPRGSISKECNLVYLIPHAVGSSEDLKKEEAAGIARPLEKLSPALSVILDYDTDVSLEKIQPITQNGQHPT
D1 antagonist: human D1 dopamine receptor antagonism; HEK293 TREx D1 cells, calcium flux, dopamine EC80; hits give low values; activity change, negative = inhibition, % at 10 µM; actives 3.2% (n = 360,000); in the data active = activity change below about -30%
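Inducible Hek293 Trex D1 cells (tetracycline, overnight, 30 C). Calcium dye 30–90 min RT. Antagonist mode: EC80 dopamine added after 180 s compound read.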
Chronic BCR inh: blocks chronic active B-cell receptor signaling | Potency, µM (doses to about 46.1 µM), hits mostly inhibitors | actives 0.05% (n = 340,000) | ABC-DLBCL IkBa-CBG/CBR reporter, luminescence ratio, 4 h; active = well fitted inhibition curve with a large enough effect in the signal ratio, with a control signal flat, not every such curve was filed as active; inconclusive = small, poorly fitted or top-dose-only effect, or effect the other way, or a change in a side signal; the % refers to the signal ratio
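TMD8 human ABC-DLBCL cells with doxycycline-inducible IκBα–green luciferase fusion and unfused red luciferase, in 0.5% FBS medium; compounds up to 46 uM, 4 h at 37C. Green/red luminescence ratio, filter-overlap corrected, fitted to concentration-response curves.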
DRD3 agonist: D3 dopamine receptor (human) agonism. D3R DiscoveRx beta-arrestin cells, luminescence, 90 min. max activation, %. actives 0.58% (n = 410,000); in the data active = max activation above about 30%
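Agonist mode: compounds and dopamine controls were applied to plated cells for 90 min at 37 degrees C after an overnight attachment at 1500 cells/well. Luminescent read-out followed 30 - 60 minutes at room temperature with DiscoveRx detection reagent.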
D1 agonist: activates the human D1 dopamine receptor. actives 1% (n = 360,000). AID 504660. activation, % at 2 µM. HEK293 T-REx D1 cells, calcium flux, agonist mode. P21728; in the data active = activation above about 30%
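Agonism was scored from calcium flux recorded over 180 s (1 read/s) after pintool compound addition, following a 10-cycle baseline. Cells were inducible force-coupled HEK293 TREx D1, plated overnight at 30 C and loaded with no-wash calcium dye.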
Hits are given with their value; n = inactive; u = inconclusive; x = no result shown; ! = a repeat was not active. In the library only some 6% were active in any assay of this set; here they are far more common.

SMILES | DRD3 antagonist | D1 potentiator | D1 antagonist | Chronic BCR inh | DRD3 agonist | D1 agonist
Cc1ccc(N2CCCn3c2nc2c3c(=O)n(CC(=O)OCc3ccccc3)c(=O)n2C)cc1C | x | n | -46 | n | x | n
COc1ccccc1N1C(=O)C2C(C(=O)c3ccccc3)=NN(c3ccc(Br)cc3)C2C1=O (stereo not given) | n | n | n | u | n | 35.2
O=C(NCCc1ccccc1)c1cnc(Cl)c(Cl)c1 | n | n | n | u | n | n
Fc1ccc(Nc2ccc(-c3ccc(F)cc3)nn2)cc1 | n | n | -44.8 | n | n | n
CN(C)c1ccc(CNC(=O)CCn2c(=O)c3cccn3c3ccc(F)cc32)cc1 | x | n | -30.0 | x | n | n
O=C(c1cccc(S(=O)(=O)N2CCOCC2)c1)N(Cc1ccco1)Cc1cccs1 | n | n | -56 | n | n | n
COc1cc(C(=O)Nc2ccc(OCc3cc(=O)n4cccc(C)c4n3)cc2)cc(OC)c1OC | x | n | n | x | n | n
O=C1C(=O)C(c2ccccc2)C(=O)C1c1ccccc1 (stereo not given) | n | x | x | x | 86.6 | x
COc1ccc(NC(=O)c2ccco2)cc1S(=O)(=O)N1CCCCC1 | n | n | n | n | n | n
COc1cccc(CNC(=O)c2[nH]c3cc(C)ccc3c2Sc2ccccc2)c1 | x | n | n | x | n | n
CC(=O)Nc1cc(C(=O)OCC(=O)c2ccc(Cl)cc2Cl)ccc1C | n | n | n | n | n | n
COc1ccc(-c2nc(CN(Cc3cnn(C)c3)C(C)C)c(C)o2)c(OC)c1 | n | n | -31 | n | n | n
Cc1cc(C(=O)N/N=C\c2cc(C(C)(C)C)ccc2O)n[nH]1 | n | n | n | n | n | n
CCOc1cc(N2CCOCC2)c(OCC)cc1NS(=O)(=O)c1ccc2c(c1)CC(=O)N2 | n | x | x | x | n | x
CC(=O)Nc1ccc(OCC(O)CN2CCN(c3ccc(C)c(Cl)c3)CC2)cc1 (stereo not given) | -144 | n | n | n | n | n
Cc1ccccc1Cn1c(C)c(C(=O)N(C)Cc2ccc(F)cc2)sc1=O | n | x | x | x | n | x
CCc1ccc(C(=O)NNc2ccc(F)cc2F)cc1 | n | n | -51.5 | n | n | n
CCCOc1ccc(C(=O)Nc2cc(-c3nc4ccccc4[nH]3)ccc2C)cc1 | x | n | n | x | n | n
Cc1cccc(-c2nc(SCCCOc3ccccc3Cl)n3[nH]c(=O)cc3n2)c1 | x | n | n | x | n | n
Cc1ccc(SCc2nc(-c3ccc(C(=O)NCCc4ccc(Cl)cc4)cc3)oc2C)cc1 | x | n | n | x | n | n
N#Cc1c(NC(=O)CSc2nc3ccccc3s2)sc2c1CCCC2 | n | n | n | n | n | n
COC(=O)C1(C(=O)OC)C2CCCCC2N(S(=O)(=O)c2ccc(C)cc2)[C@@H]1CC(C)=O (stereo not given in full) | n | x | x | x | n | x
N#CCCCSc1nnnn1-c1cccc(Cl)c1 | n | n | -37 | n | n | n
Cc1c(C(=O)NCc2ccccn2)oc2ccc(Br)cc12 | n | n | n | u | n | n
CCOC(=O)N1CCc2c(sc3c2c(=O)n(-c2ccc(CC)cc2)c(=O)n3CC(=O)c2ccc(F)cc2)C1 | x | n | n | x | n | n
SMILES | DRD3 antagonist | D1 potentiator | D1 antagonist | Chronic BCR inh | DRD3 agonist | D1 agonist
Cc1nn(Cc2ccccc2)c2sc(C(=O)NCc3cccnc3)cc12 | u | n | -47 | u | n | n
COC(=O)c1[nH]c2ccc(Br)cc2c1NC(=O)CN1CCCCC1CCO (stereo not given) | n | n | -41 | u | n | n
CS(=O)(=O)Nc1ccccc1C(=O)NCCSc1ccc(Cl)cc1 | u | n | -32 | n | n | n
O=C(CCC(=O)Nc1cc(C(F)(F)F)ccc1Cl)N/N=C\c1cc([N+](=O)[O-])ccc1O | -70 | n | n | n | n | n
COC(=O)C1=C(C)N(Cc2ccccc2)C(=NCc2ccccc2)N[C@H]1c1cccc(C(F)(F)F)c1 | n | x | x | u | 33 | x
Cc1ccc(Cl)cc1N1CCN(C(=O)c2ccc(NC(=O)c3nsc4ccccc34)cc2)CC1 | x | n | n | x | n | n
Cc1ccc(-c2cnc(N)n2C)cc1C | -101 | n | n | n | n | n
O=C(NCCCSc1ccccc1)c1cnc(Cl)c(Cl)c1 | n | n | -30.3 | n | n | n
Cc1cc(C(=O)N/N=C/c2cc(Cl)cc([N+](=O)[O-])c2O)c2ccccc2n1 | -66.0 | n | n | n | n | n
COC1CCCN(Cc2cn(C)nc2-c2ccc(Oc3ccccc3)cc2)C1 (stereo not given) | -52 | n | n | u | n | n
CC(C(=O)Nc1ccc2c(c1)OCCO2)n1nnc(-c2ccccc2)n1 (stereo not given) | n | n | -53 | n | n | n
COc1ccc(NC(=O)CN2C(=O)CSc3ncccc32)cc1 | n | n | n | u | n | n
Cc1ccc(/C=C/c2onc(C)c2S(=O)(=O)N2CCC(C(=O)Nc3ccc(OC(F)(F)F)cc3)CC2)cc1 | x | n | -68 | x | n | n
Cc1ccccc1CSc1cn(CC(=O)N2CCCCC2)c2ccccc12 | x | n | n | x | n | n
O=C(Cn1cncn1)N/N=C/c1cc([N+](=O)[O-])ccc1O | u | n | n | n | n | n
COc1ccccc1NC(=S)NC(=O)c1c(-c2ccccc2Cl)noc1C | n | n | n | n | n | n
O=C(O)COc1ccc(/C=C2/SC(=S)N(Cc3ccccc3)C2=O)cc1 | n | n | n | n | n | n
O=C(C1=C(O)C(=O)N(c2ncccn2)C1c1cccc(Cl)c1)c1ccco1 (stereo not given) | -74.5 | n | n | x | n | n
COc1ccccc1COCC(O)CNCCc1ccc(C(F)(F)F)cc1 (stereo not given) | n | n | n | u | n | 49.6
CCOC(=O)c1cc(=O)[nH]c2ccccc12 | n | n | n | n | n | n
CSc1cccc(NC(=O)c2cc(S(=O)(=O)N3CCc4ccccc43)cn2C)c1 | n | n | -56 | n | n | n
S=C(NCc1cccnc1)Nc1cc(Cl)cc(Cl)c1 | n | n | n | n | n | n
CC(C)OC(=O)c1sc2nc(-c3ccccc3)ccc2c1N | n | n | n | n | n | n
CC(Cl)OC(=O)Nc1cccc2cccnc12 (stereo not given) | x | n | n | x | x | n
CCN1CCN(C(=O)c2cc3sccc3n2CC(=O)c2ccccc2)CC1 | -56.1 | n | n | n | n | n
Cc1cccc(NS(=O)(=O)c2cccc(C(=O)NCC(C)(C)N3CCOCC3)c2)c1 | -81.0 | n | n | n | n | n
COCCCNC(=O)CSc1nc2c(sc(=S)n2-c2cc(Cl)ccc2OC)c(=O)[nH]1 | n | n | n | n | n | n
CCOC(=O)c1ccc(-c2ccc(/C=C(\C#N)c3nc4ccc(C)cc4[nH]3)o2)cc1 | x | n | n | x | n | 270
Cc1ccc(OCc2cc(C(=O)NCCn3cccn3)no2)cc1C | n | n | n | u | n | n

Assay outcomes (PubChem)
